Assay outcomes deposited in PubChem BioAssay by The Scripps Research Institute Molecular Screening Center.
Shown are actives, neighbours in structure and some others; about 3.5% of the full set was active somewhere.
TEAD-YAP inh: TEAD-YAP interaction inhibition; HEK-TIYL cells, TEAD-Gal4/YAP UAS-luciferase luminescence; 640,000 tested, 1.4% active; inhibition, % at 9.12 µM; in the data active = inhibition above about 32%;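 also: 0% = median of test compound wells and 100% = reference inhibitor wells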
FBW7 act: human FBW7 E3 ligase activation, primary screen; Q969H0; normalized activity (activation), % at 26.1 µM; 650,000 tested, 0.13% active; AlphaScreen FBW7–phospho-cyclin E peptide binding, activator screen; in the data active = normalized activity above about 1.9%;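 also: purified mutant Fbw7 with reduced substrate affinity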
Target sequence (Q969H0 whole entry, looked up): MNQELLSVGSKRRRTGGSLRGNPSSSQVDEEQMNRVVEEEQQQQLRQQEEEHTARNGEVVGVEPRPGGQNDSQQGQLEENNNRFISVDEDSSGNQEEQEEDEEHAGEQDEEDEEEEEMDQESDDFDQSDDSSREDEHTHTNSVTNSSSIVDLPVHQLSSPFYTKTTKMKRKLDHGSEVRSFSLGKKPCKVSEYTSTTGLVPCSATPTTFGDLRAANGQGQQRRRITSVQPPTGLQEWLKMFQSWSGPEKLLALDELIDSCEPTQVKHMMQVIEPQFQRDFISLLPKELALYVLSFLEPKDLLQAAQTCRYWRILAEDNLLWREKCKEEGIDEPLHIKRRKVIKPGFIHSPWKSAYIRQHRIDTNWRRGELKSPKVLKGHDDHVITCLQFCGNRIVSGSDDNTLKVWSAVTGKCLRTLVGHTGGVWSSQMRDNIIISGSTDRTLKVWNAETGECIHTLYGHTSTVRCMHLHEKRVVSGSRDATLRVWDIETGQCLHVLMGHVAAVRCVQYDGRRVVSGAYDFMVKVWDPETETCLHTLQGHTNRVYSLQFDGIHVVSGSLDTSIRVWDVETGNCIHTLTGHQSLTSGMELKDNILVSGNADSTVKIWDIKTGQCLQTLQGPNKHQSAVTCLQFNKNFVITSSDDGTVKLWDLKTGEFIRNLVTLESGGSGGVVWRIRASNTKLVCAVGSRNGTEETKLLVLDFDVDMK
MITF inh: human MITF inhibition, primary screen. O75030. AlphaScreen MITF homodimerization, bead proximity signal. inhibition, % at 2.6 µM. 650,000 tested, 0.91% active; in the data active = inhibition above about 50%;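 also: 0% = vehicle wells with protein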
GPR151 activ: human GPR151 activation; AID 1508602; activation, % at 11.2 µM; 650,000 tested, 1% active; Q8TDV0; PathHunter beta-arrestin GPR151 cells, luminescence; in the data active = activation above about 4.9%;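 also: 0% = median of compound wells and 100% = cells with positive control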
An asterisk follows results filed as active.

SMILES	TEAD-YAP inh	FBW7 act	MITF inh	GPR151 activ
CCC(CO)NC(=O)c1ccc(Br)c(S(=O)(=O)N2CCOCC2)c1 (centres undefined)	12	0	16	0
O=c1c2ccccc2cnn1-c1nc2ccccc2s1	90*	0	27	-1
Cc1ccc(C(C)C)c(Oc2cc(NC(=O)c3cc4n(n3)C(C(F)(F)F)CC(c3cccs3)N4)cc([N+](=O)[O-])c2)c1 (centres undefined)	9	0	4	-1
O=C(NCCCn1ccnc1)c1ccc2cncc(-c3cc4ccccc4o3)c2n1	46*	0	-2	-1
CCC(C)N(C(=O)c1ccc([N+](=O)[O-])cc1)C(C)CC (centres undefined)	2	0	-18	-2
CC(C)Nc1cc(NCCO)c2noc3c2c1C(=O)c1ccccc1-3	37*	0	43	-2
O=C(NC1CCCCNC1=O)c1cnc2sc3ccccc3n2c1=O (centres undefined)	6	0	-1	-1
O=C(Cc1cn2ccsc2n1)N/N=C/c1ccc(O)c(O)c1O	-4	-1	78*	0
O=C(N/N=C/c1ccc(N2CCOCC2)o1)c1ccccc1	-32	0	16	0
COc1ccc(CCNC(=O)c2cccc(OC)c2)cc1	-1	0	3	1
O=C(CSc1ccccc1C(=O)O)Nc1ccnc2ccccc12	-10	0	17	2
CC(C)Oc1ccc(C(=O)NCCC(=O)O)cc1	-13	0	16	1
CCOc1cccc(/C=N/NC(=O)c2cccs2)c1O	50*	0	39	-2
CCCC1=C(C(=O)OCC)C(c2ccccc2[N+](=O)[O-])n2ncnc2N1 (centres undefined)	4	0	-5	0
C[C@@H]1C[C@@H](CC(=O)NCC2Cc3cc(F)cc(-c4cnccn4)c3O2)NC(=S)N1 (some centres undefined)	0	0	2	1
CCCCOCC(O)Cn1c2ccccc2c2ccccc21 (centres undefined)	-6	0	6	-2
COc1ccc(Cl)cc1C(=O)N1CCN(c2ccccc2OC)CC1	54*	0	6	-1
CCN(CC)S(=O)(=O)c1ccc(N2CCN(c3ccccc3OC)CC2)c(N)c1	33*	0	4	1
Clc1ccc(-c2cnc3ccc(NCc4ccc5c(c4)OCO5)nn23)cc1	-9	1	0	-1
COC(=O)C1=CN(Cc2ccc(OC)c(OC)c2)C=C(C(=O)OC)C1c1ccc(Br)cc1	3	1.9*	4	-2
CCCN1C(=O)c2ccc(C(=O)Nc3ccc(Br)cc3C(=O)O)cc2C1=O	-5	0	-2	0
Cc1ccc(CNC(=O)c2cnc3ccccn23)o1	-23	2.1*	27	-1
CCCn1cc(NC(=O)c2ccc(Br)o2)cn1	-51	0	-1	-3
O=C(NN1C(=O)CCC1=O)c1cccc(I)c1	-15	0	0	-2
Cc1cccc(N2C(=O)/C(=C/C=C/c3ccco3)C(=O)NC2=S)c1	-8	0	58*	1
SMILES	TEAD-YAP inh	FBW7 act	MITF inh	GPR151 activ
Cc1ccc(NC(=O)CSc2nc3ccccc3c(=O)n2NC(=O)c2ccc(F)cc2)cc1Cl	57*	1	9	-4
CCOc1ccc(C(=O)Nc2nc3ccccc3s2)cc1	57*	0	-3	-7
Oc1c(C(c2ccncc2)N2CCCC2)ccc2cccnc12 (centres undefined)	12	0	76*	0
CCCNc1nccn2c(-c3cccc(NC(C)=O)c3)cnc12	69*	-1	-14	-1
COc1ccc(NS(=O)(=O)c2ccc(S(=O)(=O)N3CCOCC3)cc2)cc1	-1	0	2	0
COc1ccc(-c2n[nH]c3c2C(c2ccc(F)cc2)NC3=O)cc1 (centres undefined)	14	0	4	2
c1ccc(OCCNc2ccnc(-c3ccc4[nH]ccc4c3)n2)cc1	-11	0	6	1
CC1(C)CC(=O)C([N+](=O)[O-])=C(NCc2ccccc2)C1	2	0	1	0
Cc1ccc(Cc2cnc(NC(=O)CCc3ccc(C)o3)s2)cc1	67*	0	0	1
Oc1c(CN2CCN(Cc3ccc4cccnc4c3O)CC2)ccc2cccnc12	38*	0	114*	-2
Oc1ccccc1/C=N/Nc1ccc(Cl)nn1	72*	0	51*	0
O=C(N=C1N=C2C=CC(Cl)=CN2Cc2ccccc21)C1CC1	-34	0	24	-4
O=c1c(Cl)c(Nc2ccc3c(c2)OCCO3)cnn1C12CC3CC(CC(C3)C1)C2	8	0	-1	-1
CCOc1cccc2c1OC1(C)C(C(=O)N(C)C)C2NC(=S)N1c1ccc(Cl)cc1 (centres undefined)	14	0	9	1
CCCOc1cc(C)c(S(=O)(=O)Nc2ccccn2)cc1C	11	0	9	1
Cc1ccc(C)c(CSc2nc3[nH]ncc3c(=O)[nH]2)c1	37*	0	10	1
COc1cc(Nc2nc(NCCc3ccc(O)cc3)c3ncn(-c4ccsc4)c3n2)cc(OC)c1OC	36*	0	3	-1
COc1ccc(-c2cn3c(n2)sc2cc(C)ccc23)cc1	24	0	-5	-2
N#Cc1ccc(CSC2=Nc3ccccc3C3CC=NN23)cc1 (centres undefined)	-3	0	11	-1
CC(C)COc1ccc(COCC2OC3OC(C)(C)OC3C3OC(C)(C)OC23)cc1 (centres undefined)	2	1	14	-1
COc1ccc(C2C(C(=O)Nc3ccc(OC)cc3OC)c3ccccc3C(=O)N2c2ccc(OC)cc2)cc1 (centres undefined)	-5	0	1	-1
COc1cccc(C2=NC(C(F)(F)F)(C(F)(F)F)c3c(n(C)c(=O)n(C)c3=O)N2)c1	-2	0	15	1
Cc1c(C(=O)C(=O)N2CC=C(c3ccccc3)CC2)c2ccccc2n1C	52*	0	-2	-2
c1ccc(CNc2nc(Nc3ccccn3)nc3c2ncn3-c2ccsc2)cc1	5	0	12	-2
COc1ccc(C2Nn3c(C)nnc3SC2C(=O)Nc2ccc(C)cc2)cc1Cl (centres undefined)	16	0	9	0
SMILES	TEAD-YAP inh	FBW7 act	MITF inh	GPR151 activ
Cc1nc(SCc2ccc(OC(C)C)cc2)n[nH]1	95*	0	15	-5
COC(=O)c1cc(OC)c(OC)cc1NC(=S)Nc1ccccc1	1	0	2	-2
Oc1ccc(O)c(/C=N\Nc2nnc3c(n2)[nH]c2ccccc23)c1	50*	0	22	2
O=C(c1cc(COc2ccc3ncccc3c2)on1)N1CCC(N2CCSCC2)CC1	43*	0	-10	1
Cc1ccc(-n2c(-c3ccco3)n[nH]c2=S)cc1C	-5	0	2	1
O=C(Cc1ccccc1)Nc1nnc(CC2=CCCCC2)s1	-2	0	16	2
CCCC(=O)N(c1ccc2oc(C)c(C(=O)OCC)c2c1)S(=O)(=O)c1ccc2ccccc2c1	4	0	8	-2
COC(=O)c1ccc([C@@H]2Nc3ccc(C(=O)O)cc3[C@@H]3C=CC[C@@H]32)cc1	12	-1	73*	0
COc1ccc(CCNc2nc(NC3CCC(O)CC3)nc3c2ncn3-c2ccccc2)cc1 (centres undefined)	48*	0	8	1
N#Cc1c(N)n(CCNC(=O)c2ccco2)c2nc3ccccc3nc12	4	0	-8	0
COc1ccccc1NC(=O)c1ccc(OC(=S)N(C)C)cc1	-20	2.3*	20	-1
